Rows were chosen to be rich in hits. Some 3.7% of all compounds tested hit in one or more screens of this group.
TCR act = Activators of T cell receptors: qHTS campaign; primary human leukocytes, anti-CD3, IL-2 HTRF, 48 h; Potency, µM (highest dose often 9.22 µM), hits mostly activators; 330,000 tested, under 10 active
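HTRF read-out of IL-2 secretion: europium cryptate donor excited at 320nm, d2 acceptor emission at 665nm. Cells were primary human leukocytes incubated 48 hr with compounds and a-CD3 beads, supplying TCR signal only.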
Nrf2 ARE act = qHTS of Nrf2 Activators. AREc32 ARE-luciferase reporter (MCF7-derived line), luminescence, 24 h. Potency, µM (top dose mostly 46.1 µM), hits mostly activators. 0.31% of 410,000 active. AID 624171, 2012; further: nearly all actives have a fitted effect of over 65% in size
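Steps: seed AREc32_Fluc cells (1000/well, 5% FBS OPTI-MEM); incubate overnight at 37 deg C; add 23 nL compound; incubate 24 hr; add Steady-Glo; hold 30 min RT; read luminescence.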
Nrf2 inh = Nrf2 qHTS screen for inhibitors; A549 ARE-Fluc reporter, luciferase luminescence, 18-24 h; Potency, µM (titrated, usually from 46 µM), hits mostly inhibitors; 2.1% of 360,000 active; AID 504444, 2011; further: nearly all actives have a fitted effect of over 60% in size
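A549 ARE_Fluc cells (5000/well, 5% FBS OPTI-MEM) pre-incubated 2 h, then treated with compounds 18-24 h at 37C/5% CO2 in concentration-response. CellTiter-Fluor viability read first; BugLite luciferase luminescence after 15 min at room temperature gives Nrf2 activity.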
ClpP mod = qHTS Assay for Activators of ClpP; ATP-dependent Clp protease proteolytic subunit (Bacillus subtilis (strain 168)), P80244; 1.9% of 340,000 active; purified B. subtilis ClpP, FRET peptide cleavage, 20 min; AID 651965, 2013; Potency, µM (doses to about 57.5 µM); active means well fitted falling curve with a large enough effect; inconclusive means small, poorly fitted or top-dose-only effect; inactive means no such curve, though single readings can be large or run the other way; further: the source files actives as falling curves though it sought activators and does not explain the sign; nearly all actives have a fitted effect of over 65% in size
Target sequence (P80244 whole entry, looked up): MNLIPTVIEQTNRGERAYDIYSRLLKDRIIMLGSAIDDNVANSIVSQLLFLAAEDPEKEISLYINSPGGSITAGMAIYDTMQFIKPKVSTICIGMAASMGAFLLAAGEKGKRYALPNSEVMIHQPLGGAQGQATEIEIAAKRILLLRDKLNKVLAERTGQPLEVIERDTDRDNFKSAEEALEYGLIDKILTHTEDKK
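Buffer: 100 mM Tris/HCl pH8, 100 mM KCl, 0.05% low protease BSA, 2.5% glycerol, 0.01% Tween-20. ClpP 10 microg/mL final; 20 min RT; delta FRET normalized to ADEP and DMSO controls.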
A549 viability = Nrf2 qHTS screen for inhibitors: counterscreen for cytotoxicity; A549 ARE-Fluc cells, CellTiter-Fluor viability, 18-24 h; Potency, µM (top dose mostly 46 µM), actives largely listed as inhibitors; 0.16% of 390,000 active; AID 504648, 2011
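Cytotoxicity counterscreen: CellTiter-Fluor fluorescence was measured in A549 ARE_Fluc cells after 18-24 h of compound exposure in a concentration series. The subsequent BugLite luminescent read reports ARE-luciferase activity.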
miR-21 reporter = qHTS Assay for Modulators of miRNAs and/orActivators of miR-21; 340,000 tested, under 10 active; HeLa miR-21 FLuc reporter, luciferase, 48 h; Potency, µM (top dose mostly 38.3 µM), actives largely listed as activators;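 further: miR-21 action dims this reporter so a rising signal means less miR-21 action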
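HeLa miR-21-FLuc reporter line, endogenous miR-21; 2000 cells/well in DMEM/10% FBS; compound titration up to ~40uM final, 48 h, 37 degree Celsius; luciferase detection reagent, 15 min lysis, CCD luminescence.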
Each line names hits and unclear results; the compound was inactive in the other large screens; ! = repeats disagree. Unless noted, the call rests on the fitted dose curve; in most records, active means well fitted curve in the direction sought with a large enough effect; inconclusive means small, poorly fitted or top-dose-only effect, or another doubt; inactive means no such curve, though single readings can be large; an effect the other way counts as inactive or inconclusive.

CC(C)(C)c1ccc(C(=O)CCC(=O)OCC(=O)NCCc2ccc(S(N)(=O)=O)cc2)cc1	none (no result: miR-21 reporter)
O=C(O)CCCNC(=O)c1cncc(O)c1	ClpP mod inconclusive
Cc1ccc(CNC(=O)CSc2nc3n[nH]c(C)c3c(=N)n2-c2cccc(C)c2)cc1	Nrf2 inh 15µM, A549 viability inconclusive
CCCCCNC(=O)C(CCc1ccccc1)n1c(=O)c(-c2cc3ccccc3[nH]2)nc2ccccc21 (centres undefined)	none (no result: TCR act, Nrf2 ARE act, Nrf2 inh, A549 viability, miR-21 reporter)
Cc1ccc(C(=O)N2CCCC(C(=O)c3ccc(Oc4ccccc4)cc3)C2)cn1 (centres undefined)	Nrf2 inh 16µM, A549 viability inconclusive (no result: ClpP mod)
CN(Cc1cnc2nc(N)nc(N)c2n1)c1ccc(C(=O)N[C@@H](CCC(=O)O)C(=O)O)cc1	Nrf2 inh 1.5µM! (no result: miR-21 reporter)
COc1cccc2c(=O)c(C/C=C(/C)Cl)c(C)[nH]c12	ClpP mod 16µM
Cc1ccc2c(c1)N(CC(=O)NC1CCCC(C)C1C)C(=O)c1cccnc1O2 (centres undefined)	none
CN(C(=O)c1cccc(NC(=O)Cc2ccc([N+](=O)[O-])cc2)c1)C1CCCC1	Nrf2 inh 23µM (no result: miR-21 reporter)
COc1ccc(-c2nc(-c3cccs3)c(-c3cccs3)[nH]2)cc1O	ClpP mod 25µM
CN(c1ccccc1)S(=O)(=O)c1cccc(NC(=O)Cn2cnc3c2c(=O)n(C)c(=O)n3C)c1	Nrf2 inh 10µM
CC(=O)Oc1cccc2c1C(=O)c1c(OC(C)=O)cc(C(=O)O)cc1C2=O	Nrf2 inh inconclusive, A549 viability 20.6µM
Cc1ccc(C(=O)Nn2c(N)c(S(=O)(=O)c3ccc(C)cc3)c3nc4ccccc4nc32)cc1	Nrf2 inh inconclusive, ClpP mod 28µM
O=C(Nc1cccc(F)c1)c1cccnc1NCCc1ccccc1	Nrf2 inh 23µM, ClpP mod inconclusive
Cc1c2cccn2cc[n+]1C	ClpP mod 10µM
COc1ccc(NC(=O)C(Cc2ccccc2)NS(=O)(=O)c2ccc3c(c2)CCC(=O)N3)c(OC)c1 (centres undefined)	none (no result: TCR act)
CCN(CC)c1ccc(S(=O)(=O)Nc2cc(Cl)ccc2Cl)cc1NC(=S)NC(=O)C1CCCC1	Nrf2 inh 18µM
Cc1nc2ccc(NC(=O)c3cccc(S(=O)(=O)N(C)c4ccccc4)c3)cc2s1	Nrf2 inh 21µM, A549 viability inconclusive
COCCn1c(SCC(=O)Nc2ccc(C(F)(F)F)cc2)nc2c([nH]c3ccccc32)c1=O	none (no result: TCR act, Nrf2 inh)
Nc1cccc2[nH]cnc12	none (no result: TCR act, Nrf2 ARE act, Nrf2 inh, A549 viability, miR-21 reporter)
O=C(Nc1ccc(F)cc1)c1cccnc1NCCc1ccccc1	Nrf2 inh inconclusive
O=C(Nc1ccccc1OC(=O)c1ccc(Cl)cc1)c1ccc(Cl)cc1	Nrf2 ARE act inconclusive, Nrf2 inh inconclusive, ClpP mod inconclusive
CCOc1cc(/C=C2/C(=O)ON=C2C)ccc1OCc1ccccc1F	Nrf2 inh 4.1µM, A549 viability inconclusive
CCOC(=O)C(Cc1ccc(O)cc1)NC(=O)c1cc2c(cn1)[nH]c1ccccc12 (centres undefined)	none (no result: TCR act, Nrf2 inh, A549 viability, miR-21 reporter)
CCOc1ccc(Nc2oc(-c3cccs3)nc2C#N)cc1	Nrf2 inh 16µM, ClpP mod 18µM
CCOC(=O)CCc1c(C)nc2c(-c3ccccc3)c(C)[nH]n2c1=O	Nrf2 inh inconclusive (no result: TCR act)
COc1cc(C(=O)N/N=C(\c2ccccc2)c2ccccn2)cc(OC)c1OC	Nrf2 inh 4.6µM, A549 viability inconclusive
CCCCC1CC2=C(C(=O)OC(C)(C)O2)C(c2ccc(F)cc2)O1 (centres undefined)	none (no result: TCR act, Nrf2 inh, A549 viability, miR-21 reporter)
CC(C)Oc1ccc(C(=O)OC(C)C(=O)NC2CCCCC2C)cc1 (centres undefined)	none
COc1ccc2c(Cl)c(C(=O)NN)sc2c1	Nrf2 inh 15µM (no result: TCR act)
CN(CC(=O)Nc1ccc(N2CCOCC2)cc1)C(=O)CCc1ccccc1Cl	none (no result: miR-21 reporter)
COC(=O)c1c(NC(=O)COC(=O)c2ccc(Cl)nc2)sc(C)c1C	none (no result: miR-21 reporter)
Nc1cccc2cccnc12	none (no result: TCR act, Nrf2 ARE act, Nrf2 inh, A549 viability, miR-21 reporter)
O=C(Nc1c(C(=O)Nc2cccc(F)c2)oc2ccccc12)c1ccc2c(c1)OCO2	ClpP mod 25.1µM (no result: TCR act, Nrf2 inh)
Nc1ccc(OC(=O)Nc2ccc(O)cc2)cc1	Nrf2 inh 21µM
Cc1ccc(-c2c(C(=O)N/N=C/c3cccs3)nnn2-c2nonc2N)cc1	none
COc1ccc(N2C(=O)CC(NNc3nc4ccccc4s3)C2=O)cc1 (centres undefined)	none (no result: ClpP mod)
O=C(Cc1ccc([N+](=O)[O-])cc1)NCC1CCCO1 (centres undefined)	none
Cc1nc(-c2ccc(S(=O)(=O)N3CCN(CCc4ccccc4)CC3)s2)cs1	Nrf2 inh 23µM (no result: ClpP mod)
Fc1ccc(NC(=S)Nc2ccc(Br)cc2)cc1	Nrf2 inh 18µM, ClpP mod 28µM, A549 viability inconclusive
COc1ccc2c(Cl)c(C(=O)NCCc3ccc(S(N)(=O)=O)cc3)sc2c1	ClpP mod 14µM
CCOc1ccccc1NC(=O)C(C)N(c1ccccc1)S(C)(=O)=O (centres undefined)	none (no result: TCR act)
COc1ccc(OC)c(NC(=O)Cn2cnc3c(cnn3-c3ccccc3)c2=O)c1	none
O=C(NC(=S)N1CC=CCC1)c1ccccc1	none (no result: TCR act, Nrf2 inh, A549 viability, miR-21 reporter)
Brc1ccc(-c2c[n+]3c(n2-c2ccccc2)SCC3)cc1	Nrf2 inh inconclusive (no result: ClpP mod)
COC(=O)c1cccc(NC(=S)N2CCN(C)CC2)c1	ClpP mod 13µM (no result: TCR act)
Cc1cc(C(=O)COC(=O)c2ccc([N+](=O)[O-])o2)c(C)n1CC1CCCO1 (centres undefined)	Nrf2 ARE act 15.8µM, Nrf2 inh inconclusive
COc1ccc(-n2cc(-c3ccccc3)[n+]3c2CCCCC3)cc1	Nrf2 inh 8.2µM, miR-21 reporter inconclusive (no result: ClpP mod)
Cc1ccc(C(=O)N2CCCC(C(=O)c3ccc(Cl)cc3C)C2)cn1 (centres undefined)	none (no result: ClpP mod)
CN(C)c1ccc(CNC(=O)C2CCCN(S(=O)(=O)c3ccc4c(c3)oc(=O)n4C)C2)cc1 (centres undefined)	none (no result: TCR act)
COc1cccc(NC(=O)COc2ccc(C(=S)N3CCN(C)CC3)cc2OC)c1	Nrf2 inh 13µM
COC(=O)c1ccn(C(=O)c2ccc(Cl)cc2)n1	ClpP mod 28µM

Screening results: PubChem, National Center for Advancing Translational Sciences (NCATS)
